Results on 24 molecules are retold here after ChEMBL document CHEMBL3433997, “St. Jude Leishmania screening dataset” (2016).

What all share (type): functional
The target in assay [1] is Solute carrier family 2, facilitated glucose transporter member 1 (Homo sapiens) (UniProt P11166). The assay can be described thus: ST_JUDE_LEISH: Cytotoxicity at 2uM final concentration against transgenic Leishmania Mexicana promastigotes LmGLUT1 that are glucose transport deficient and complemented with the human glucose transporter GLUT1. Activity is measured by DNA content using SYBR green in vitro.
Sequence of Solute carrier family 2, facilitated glucose transporter member 1 (Homo sapiens) (P11166 whole entry): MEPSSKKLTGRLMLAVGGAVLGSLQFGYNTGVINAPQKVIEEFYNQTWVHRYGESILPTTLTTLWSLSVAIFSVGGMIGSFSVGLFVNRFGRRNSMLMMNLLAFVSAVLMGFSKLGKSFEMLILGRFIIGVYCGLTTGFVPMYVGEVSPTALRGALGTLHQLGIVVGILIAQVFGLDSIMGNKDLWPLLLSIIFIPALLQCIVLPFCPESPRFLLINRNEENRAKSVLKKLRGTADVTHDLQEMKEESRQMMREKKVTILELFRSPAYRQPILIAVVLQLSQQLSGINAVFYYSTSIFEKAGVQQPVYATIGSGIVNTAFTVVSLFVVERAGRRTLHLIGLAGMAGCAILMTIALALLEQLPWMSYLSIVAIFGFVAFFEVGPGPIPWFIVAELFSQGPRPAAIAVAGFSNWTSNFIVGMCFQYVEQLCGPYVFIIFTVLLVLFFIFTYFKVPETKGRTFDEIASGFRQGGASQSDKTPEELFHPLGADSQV

Assay [2] concerns the target Hexose transporter 1 (Plasmodium falciparum) (UniProt O97467). The experiment in a line: ST_JUDE_LEISH: Cytotoxicity at 2uM final concentration against transgenic Leishmania Mexicana promastigotes LmPfHT that are glucose transport deficient and complemented with the Plasmodium falciparum hexose transporter. Activity is measured by DNA content using SYBR green in vitro.

The target in assay [3] is Glucose transporter (Leishmania mexicana) (UniProt O61059). The assay can be described thus: ST_JUDE_LEISH: Cytotoxicity at 2uM final concentration against transgenic Leishmania Mexicana promastigotes LmGT2 that are glucose transport deficient and complemented with the L. Mexicana glucose transporter 2. Activity is measured by DNA content using SYBR green in vitro.

The term inhibition denotes the change of the read-out against control, counted positive when it falls. Turning to `CN1CCN(c2ccnc3ccc(NC(=O)Cc4ccc(-c5ccncc5)c5ccccc45)cc23)CC1`, the inhibition in assay [1] was -3.69%; in assay [2], 0.37%; in assay [3], -0.2%.
Consider `COc1ccc2nccc([C@@H](O)CN3CCC(NCc4ccc5c(c4)OCCO5)CC3)c2c1`, for which the inhibition turned out to be 6.76% in assay [1], 5.93% in assay [2] and 0.41% in assay [3].
On to `CCCC(C)NC[C@@H](O)[C@H](Cc1ccccc1)NC(=O)c1cc(C2CCCC2)cc(N2CCCCS2(=O)=O)c1` (some centres not stated), for which the inhibition is 3.4% in assay [1], 3.66% in assay [2] and 2.98% in assay [3].
Take `c1ccc2[nH]c(-c3ccc(-c4ccc(CN5CCN(c6ccncc6)CC5)cc4)cc3)nc2c1`: the results for the inhibition in assay [1], in assay [2] and in assay [3] were 21.3%, 15.4% and 6.31%, respectively.
Consider `CC(C)(CNC(=O)C1CCN(Cc2ccc(Cl)cc2)CC1)c1nc(-c2ccc(Cl)c(O)c2)c(-c2ccncc2)[nH]1`, for which the inhibition in assay [1] stood at 6.62%; in assay [2], 6.8%; in assay [3], 9.13%.
`Fc1ccc(-c2cc(NCCCn3ccnc3)nc(-c3cccnc3)n2)cc1`: the inhibition in assay [1] amounted to 1.99%; in assay [2], 0.82%; in assay [3], 2.67%.
In the same order, the values of `CC(=O)Nc1ccc(OCCCN(Cc2ccccc2OC(F)(F)F)c2ccc(C(F)(F)F)c(C#N)c2)c(Cl)c1` are 2.37%, -1.13% and 1.86%.
Take `O=C(C1CC1)N1c2ccccc2CCc2ccccc21`: the inhibition in assay [1] was -0.93%; in assay [2], -0.1%; in assay [3], -0.64%.
`CCn1c(Sc2ccc(C#N)c([N+](=O)[O-])c2)nnc1-c1ccc(Cl)cc1`: the inhibition in assay [1] was 3.57%; in assay [2], 3.08%; in assay [3] it was 1.39%.
For `CC(C)(C)C(=O)Nc1ccc(C(=O)Nc2cccc(-c3nc4ccccc4[nH]3)c2)cc1`, the values for the inhibition in assay [1], in assay [2] and in assay [3] were 1.87%, 0.85% and -0.79%, respectively.
In the same order, the values of `COc1ccc(NC2=C(c3ccccc3)C(=O)c3ccccc32)cn1` are 7.83%, 4.66% and 3.49%.
Consider `CC(CN(C)C)C(=O)Nc1cccc(-c2cccc(-c3nc4ccccc4[nH]3)c2)c1` (configuration not stated), for which the inhibition in assay [1] is -0.1%; in assay [2], -0.62%; in assay [3] it was 3.87%.
For the molecule `NC(=O)COc1cccc2c1CCN(CCN1CCC(NC(=O)c3ccc(-c4ccc(Cl)cc4)cc3)CC1)C2`, the figures for the inhibition in assay [1], in assay [2] and in assay [3] were 1.06%, 4.42% and 2.71%, respectively.
In the same order, the values of `N#Cc1ccc(Sc2nnc(-c3ccccc3Cl)n2CC2CCCCC2)cc1[N+](=O)[O-]` are 2.9%, 3.12% and 0.82%.
In the same order, the values of `N#Cc1cc([N+](=O)[O-])ccc1-n1nc(-c2cccc(Cl)c2)n(CC2CCCO2)c1=S` (configuration not stated) are 2.07%, 1.3% and -4.52%.
In the same order, the values of `COc1c(O)cc2oc(-c3ccc(O)cc3)cc(=O)c2c1O` are 1.18%, 1.7% and 3.31%.
Regarding `CC(C)(Cc1ccc(Cl)cc1)NCCCCCCNCCc1ccc(O)c(O)c1`, the inhibition is -0.5% in assay [1], -2.96% in assay [2] and -1.18% in assay [3].
For `CN(C(=O)NCCc1ccccc1)C1CCN(CCCCCNC(=O)/C=C/c2ccc(Cl)c(Cl)c2)CC1`, the inhibition in assay [1] turned out to be 14.9%; in assay [2] it was 12%; in assay [3], 12.4%.
As for `Nc1ncc(-c2cccc(CCN3CCOCC3)c2)cc1-c1nc2cc(Br)ccc2[nH]1`, the inhibition in assay [1] worked out at 14%; in assay [2], 9.95%; in assay [3], 11.8%.
On to `CC[C@H](N/C(=N\c1cccc(Cl)c1Cl)Nc1ccc(C#N)cc1O)c1ccccc1`, for which the inhibition was determined as 7.88% in assay [1], 9.4% in assay [2] and 6.46% in assay [3].
Consider `CS(=O)(=O)c1ccc2c(c1)CCN(CCC1CCC(NC(=O)C(=Cc3ccc(Cl)cc3Cl)c3ccc(-c4ccccc4)cc3)CC1)CC2` (configuration not stated), for which the results for the inhibition in assay [1], in assay [2] and in assay [3] were -0.33%, 3.12% and 3.51%, respectively.
In the same order, the values of `CC(C)(C)C1CCC(CC2=C(C(=O)O)c3ccccc3C2=O)CC1` (configuration not stated) are 1.16%, 0.47% and -1.33%.
In the same order, the values of `CC(C)(C)c1ccc2[nH]c(-c3ccc(C(=O)NC4CCN(Cc5ccccc5)CC4)s3)nc2c1` are 3.39%, 2.69% and 1.79%.
As to `Cc1nn(-c2ccccc2)nc1C(=O)NC1CCN(CCNC(=O)c2ccc(Cl)c(Cl)c2)CC1`, the inhibition in assay [1] amounted to 0.92%; in assay [2], 2.53%; in assay [3], 1.85%.
